The values that follow come from PubChem BioAssay (NCATS).

Experiment [1] in a line: AP1 Signaling Pathway (AID 357).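 Also: ME-180 reporter cells stimulated with EGF at its EC50 level; % is scaled to controls: 0 for no effect and ±100 for the full control effect.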 In outline: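 Modulation of EGF-driven AP-1 transcription was assessed with a beta-lactamase reporter in ME-180 cells. Compound and EC50 EGF were co-incubated 5 hours at 37 °C before 2.5-hour CCF4 loading at room temperature and dual-emission reading.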
The target of experiment [2] is Glucocorticoid receptor (Homo sapiens) (UniProt P04150). As to the kind of experiment: GR-EFC Redistribution (AID 451; calls by dose curve; also: potency is read from the fitted curve at half-maximal effect). The note with it: CHO-K1 GR-EFC translocation, beta-gal luminescence, 2 h. In outline:
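CHO-K1 cells stably expressing nuclear-localized β-gal enzyme acceptor and GR fused C-terminally to the enzyme donor fragment; ligand-driven nuclear translocation restores β-gal by complementation. Compounds titrated up to 46 uM final, 2 h at 37 °C; luminescence read.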

Experiment [3] addresses Mitogen-activated protein kinase 10 (Mus musculus) (UniProt Q61831). The experiment is described as follows: JNK3 AlphaScreen Assay (AID 530).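 Also: kinase came from lysate of stimulated human HepG2 cells; signal reports phosphorylation of biotinylated GST-cJun 1-79 at Ser73 with 10 µM ATP; % is scaled to controls: 0 for no effect and ±100 for the full control effect.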 The procedure, abridged:
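Biotinylated GST-cJun(1-79) served as substrate for JNK3 in HepG2 lysates stimulated with IL-1beta and TNF-alpha. ATP was 10 uM final, pH 7.6. Ser73 phosphorylation was quantified by AlphaScreen (680 nm excitation).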

In experiment [4] the target is 3',5'-cyclic-AMP phosphodiesterase 4B (Homo sapiens) (UniProt Q07343). As to the kind of experiment: qHTS Assay for Inhibitors of PDE-IV (AID 607; active = well fitted activation curve with a large enough effect in the main read-out, with a control signal flat, not every such curve was filed as active; also: % of control where 0% means no effect). In outline:
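ACTOne HEK293 cells carry a modified cAMP-gated CNG channel and express endogenous PDE4; plated 1000 cells/well, compounds up to 22.9 uM final. Membrane-potential dye fluorescence (ex 535/em 590) was read; parental cells received 10 uM forskolin + 100 uM RO 20-1724.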

The nature of experiment [5]: qHTS Assay for Lipid Storage Modulators (AID 1519; calls by dose curve). The note with it: Drosophila S3 cells, BODIPY lipid droplet/cell ratio, laser cytometry, cells loaded with oleic acid; for activity change, negative = inhibition: at 25.7 µM (top of the series). In outline: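 Cells seeded at 5,000 per well were treated with compounds over a concentration series and loaded with oleic acid (400 uM, as added). Lipid droplet fluorescence (488 nm excitation, 500-530 nm channel) was read by laser-scanning cytometry and normalized to 20 uM Triacsin C.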

Experiment [6] in a line: Stat Signaling Pathway (AID 446).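 Also: ME-180 cervical cancer cells given 40 pM IL-6 alongside compound; SIE-controlled beta-lactamase reporter measured as 460/530 nm FRET emission ratio; % is scaled to controls: 0 for no effect and ±100 for the full control effect.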 The procedure, abridged:
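Compound effects on IL-6-induced STAT reporter activity were measured in ME-180 cells. After overnight culture, cells were co-treated with 40 pM IL-6 for 5 hrs before beta-lactamase substrate loading at room temperature.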

The target in experiment [7] is Cytochrome P450 1A2 (Homo sapiens) (UniProt P05177). The experiment is described as follows: p450-cyp1a2 (AID 410; calls by dose curve;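 also: -100% = full effect of reference inhibitor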). In outline: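 20nM CYP1A2, 100uM Luciferin-ME (=Km), 100mM KPO4; cpd 10 min RT; +NADPH regen, 60 min RT; stop/detect 20 min; luminescence. Normalized to furafylline 57 uM = full inhibition.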
A short description of experiment [8]: NFAT Signaling Pathway (AID 444).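 Also: carbachol stimulus at about its EC50 of 1 µM final; % is scaled to controls: 0 for no effect and ±100 for the full control effect.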 The following applies: Jurkat NFAT-bla M1, carbachol, beta-lactamase ratio, 5 h; at 17.2 µM (top of the series). In outline:
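Jurkat cells carrying an NFAT-driven β-lactamase reporter and co-transfected muscarinic M1 receptor were treated with compound plus carbachol (1 uM final, an EC50 level) for 5 h at 37 °C. CCF4 loading followed for 1 h at RT; 460/530 nm ratio gave %activity.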

In experiment [9] the target is Ubiquitin carboxyl-terminal hydrolase 1 (Homo sapiens) (UniProt O94782). The experiment is described as follows: Inhibitors of USP1/UAF1: Pilot qHTS (AID 504865; active = well fitted inhibition curve with a large enough effect;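 also: rhodamine fluorescence freed from ubiquitin-rhodamine substrate followed over time; top concentration of the series differs between compounds; % is scaled to controls: 0 for no effect and ±100 for the full control effect; nearly all actives have a fitted effect of over 35% in size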). The procedure, abridged: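 USP1/UAF1 complex (1nM) preincubated with compound 15 min at room temperature, then Ub-Rho substrate (150nM final) added. Fluorescence read kinetically at 480/540 nm, 6 reads every 60 seconds. Buffer: 50mM HEPES pH 7.8, 0.5mM EDTA, 0.1 mg/ml BSA, 1mM TCEP, 0.01% Tween-20.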

Experiment [10] deals with Glucocorticoid receptor (Homo sapiens) (UniProt P04150). As to the kind of experiment: GR-GFP Redistribution (AID 450;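 active = compounds whose dose series gives a full or clear partial fitted curve of increased nuclear translocation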; also: potency is read from the fitted curve at half-maximal effect). The note with it: U2OS GR-GFP nuclear translocation, laser cytometry, 2 h.
Experiment [11] has as its target Luciferin 4-monooxygenase (Photinus pyralis) (UniProt P08659). As to the kind of experiment: Biochemical firefly luciferase enzyme assay for NPC (AID 624030; active = well fitted inhibition curve with a large enough effect;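 also: purified P. pyralis luciferase at 10 nM with luciferin and ATP substrate; 0% = DMSO and -100% = full luciferase inhibition by PTC124 control; nearly all actives have a fitted effect of over 70% in size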). The procedure, abridged: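 Counter-screen for direct inhibition of the luciferase enzyme by approved-drug library compounds, run at 10 nM enzyme in 50 mM Tris acetate (final). Luminescence was read within 5 min of enzyme-buffer addition and normalized to PTC124 versus DMSO (0%).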

A short description of experiment [12]: qHTS profiling for inhibitors of Plasmodium falciparum proliferation (AID 504749; active = well fitted inhibition curve with a large enough effect;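 also: 0% = DMSO vehicle and full inhibition = artemisinin control; nearly all actives have a fitted effect of over 60% in size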). The note with it: P. falciparum in erythrocytes, SYBR Green DNA, 72 h; at 12.8 µM (top of the series); parasite line A. The procedure, abridged: (§1)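 Fluorescence of SYBR Green-bound parasite DNA, read at 485/535 nm, served as the growth measure. Infected erythrocytes were cultured with compound 72 h; artemisinin (0.29 uM) and DMSO wells defined the normalization range.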

Experiment [13] deals with 3D7. The description is as above. The note with it: P. falciparum in erythrocytes, SYBR Green DNA, 72 h; series mostly up to 28.7 µM. In outline:
as §1

Experiment [14] deals with C2A. Described as above. The note with it: P. falciparum in erythrocytes, SYBR Green DNA, 72 h; series mostly up to 28.7 µM. The procedure, abridged:
as §1

Experiment [15] deals with CP211. The experiment is described as above. The note with it: P. falciparum in erythrocytes, SYBR Green DNA, 72 h; series mostly up to 28.7 µM. The procedure, abridged: as §1
Experiment [16] concerns CP217. Described as above. The following applies: P. falciparum in erythrocytes, SYBR Green DNA, 72 h; series mostly up to 28.7 µM. In outline:
as §1

Experiment [17] relates to CP252. Described as above. The note with it: P. falciparum in erythrocytes, SYBR Green DNA, 72 h; series mostly up to 12.8 µM. In outline: as §1
The subject of experiment [18] is CP262. Described as above. The note with it: P. falciparum in erythrocytes, SYBR Green DNA, 72 h; series mostly up to 28.7 µM. In outline:
as §1

The test system of experiment [19] is CP286. The description is as above. The following applies: P. falciparum in erythrocytes, SYBR Green DNA, 72 h; series mostly up to 28.7 µM. In outline: as §1
The test system of experiment [20] is ECU. Described as above. The following applies: P. falciparum in erythrocytes, SYBR Green DNA, 72 h; series mostly up to 28.7 µM. In outline: as §1
[21] abbreviates: measured here: cell count channel max response.
The mark [22] stands for this setting: measured here: lipid channel max response.

Results filed as inconclusive are left out. Calls of active or inactive are those of the source. Unless noted, calls follow the shape of the dose curve; as a rule, active = well fitted curve in either direction with a large enough effect (not every such curve was filed as active); inconclusive = small, poorly fitted or top-dose-only effect, or another doubt; inactive = flat fitted curve, though single readings scatter. Bounds are passed on as bounds.

Ubiquitin carboxyl-terminal hydrolase 1 (Homo sapiens), sequence (O94782 whole entry, looked up): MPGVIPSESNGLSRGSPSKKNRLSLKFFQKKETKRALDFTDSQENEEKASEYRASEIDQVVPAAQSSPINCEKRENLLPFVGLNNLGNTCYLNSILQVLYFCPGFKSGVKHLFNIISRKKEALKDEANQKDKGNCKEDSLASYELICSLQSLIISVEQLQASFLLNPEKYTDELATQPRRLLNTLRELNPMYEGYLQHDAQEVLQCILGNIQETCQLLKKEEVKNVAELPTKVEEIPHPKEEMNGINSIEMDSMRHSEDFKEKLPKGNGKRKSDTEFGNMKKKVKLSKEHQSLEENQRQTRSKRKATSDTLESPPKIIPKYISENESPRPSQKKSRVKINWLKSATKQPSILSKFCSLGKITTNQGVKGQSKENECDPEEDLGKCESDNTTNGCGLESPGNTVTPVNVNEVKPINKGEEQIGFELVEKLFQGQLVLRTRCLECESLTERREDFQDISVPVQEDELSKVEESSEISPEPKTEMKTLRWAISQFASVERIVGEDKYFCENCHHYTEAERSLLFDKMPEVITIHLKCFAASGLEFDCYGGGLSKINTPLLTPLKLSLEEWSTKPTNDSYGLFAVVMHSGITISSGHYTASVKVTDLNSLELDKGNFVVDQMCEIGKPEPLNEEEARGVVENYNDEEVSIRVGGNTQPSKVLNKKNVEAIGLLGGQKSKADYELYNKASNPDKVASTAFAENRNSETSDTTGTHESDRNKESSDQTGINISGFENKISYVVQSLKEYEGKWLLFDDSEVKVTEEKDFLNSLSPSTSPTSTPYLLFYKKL
3',5'-cyclic-AMP phosphodiesterase 4B (Homo sapiens), sequence (Q07343 whole entry, looked up): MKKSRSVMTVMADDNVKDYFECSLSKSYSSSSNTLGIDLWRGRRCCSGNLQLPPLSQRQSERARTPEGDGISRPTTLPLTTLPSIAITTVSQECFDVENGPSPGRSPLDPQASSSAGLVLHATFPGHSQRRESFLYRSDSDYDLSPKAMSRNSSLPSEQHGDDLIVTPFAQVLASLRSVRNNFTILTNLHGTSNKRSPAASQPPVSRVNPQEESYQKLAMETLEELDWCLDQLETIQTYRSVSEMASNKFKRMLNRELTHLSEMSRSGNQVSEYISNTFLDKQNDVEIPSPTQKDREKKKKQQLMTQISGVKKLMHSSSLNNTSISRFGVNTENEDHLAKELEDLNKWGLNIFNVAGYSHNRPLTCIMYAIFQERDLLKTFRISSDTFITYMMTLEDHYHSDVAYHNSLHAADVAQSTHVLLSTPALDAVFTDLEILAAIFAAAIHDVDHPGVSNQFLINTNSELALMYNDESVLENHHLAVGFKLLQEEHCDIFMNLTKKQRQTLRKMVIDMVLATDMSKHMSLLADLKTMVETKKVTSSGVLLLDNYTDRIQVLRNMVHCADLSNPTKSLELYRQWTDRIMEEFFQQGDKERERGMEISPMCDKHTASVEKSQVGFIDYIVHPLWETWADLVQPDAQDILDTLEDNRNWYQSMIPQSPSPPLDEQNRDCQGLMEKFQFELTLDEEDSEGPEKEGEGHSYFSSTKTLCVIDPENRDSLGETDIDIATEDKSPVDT
Glucocorticoid receptor (Homo sapiens), sequence (P04150 whole entry, looked up, the tested form may be a part): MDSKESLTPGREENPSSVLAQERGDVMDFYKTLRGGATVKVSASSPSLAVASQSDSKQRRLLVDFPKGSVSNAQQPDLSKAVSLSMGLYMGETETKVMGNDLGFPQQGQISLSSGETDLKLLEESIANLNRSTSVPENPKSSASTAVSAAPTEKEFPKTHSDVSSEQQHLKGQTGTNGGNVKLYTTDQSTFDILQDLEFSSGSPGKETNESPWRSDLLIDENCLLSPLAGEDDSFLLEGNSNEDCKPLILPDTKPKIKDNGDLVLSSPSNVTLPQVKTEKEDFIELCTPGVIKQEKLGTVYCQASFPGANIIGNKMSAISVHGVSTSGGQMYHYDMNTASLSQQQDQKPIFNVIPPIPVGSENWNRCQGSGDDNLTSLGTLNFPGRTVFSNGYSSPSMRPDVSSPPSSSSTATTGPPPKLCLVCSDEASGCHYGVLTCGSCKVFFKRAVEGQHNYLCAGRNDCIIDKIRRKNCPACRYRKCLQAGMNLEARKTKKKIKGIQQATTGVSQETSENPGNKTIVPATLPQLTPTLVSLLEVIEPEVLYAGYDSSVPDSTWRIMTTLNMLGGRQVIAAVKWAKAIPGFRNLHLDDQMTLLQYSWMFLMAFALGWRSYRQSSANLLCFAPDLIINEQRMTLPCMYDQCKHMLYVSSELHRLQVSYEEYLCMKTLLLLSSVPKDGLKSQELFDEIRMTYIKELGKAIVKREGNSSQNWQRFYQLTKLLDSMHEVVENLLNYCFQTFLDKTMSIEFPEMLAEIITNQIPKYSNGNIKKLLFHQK
Cytochrome P450 1A2 (Homo sapiens), sequence (P05177 whole entry, looked up): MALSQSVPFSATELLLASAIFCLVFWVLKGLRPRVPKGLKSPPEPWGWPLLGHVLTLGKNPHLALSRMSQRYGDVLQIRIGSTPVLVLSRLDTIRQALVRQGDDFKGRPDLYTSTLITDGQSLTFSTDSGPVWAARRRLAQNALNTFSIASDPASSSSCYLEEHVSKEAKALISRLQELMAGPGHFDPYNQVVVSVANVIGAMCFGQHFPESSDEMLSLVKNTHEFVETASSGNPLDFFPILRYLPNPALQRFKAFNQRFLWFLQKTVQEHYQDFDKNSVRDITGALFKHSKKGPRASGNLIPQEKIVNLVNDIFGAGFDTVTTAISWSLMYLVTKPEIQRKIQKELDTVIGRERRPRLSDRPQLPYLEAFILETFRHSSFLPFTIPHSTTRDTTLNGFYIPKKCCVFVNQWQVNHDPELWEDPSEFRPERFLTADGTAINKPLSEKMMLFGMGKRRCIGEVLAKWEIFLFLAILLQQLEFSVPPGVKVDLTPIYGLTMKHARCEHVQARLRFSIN
Luciferin 4-monooxygenase (Photinus pyralis), sequence (P08659 whole entry, looked up): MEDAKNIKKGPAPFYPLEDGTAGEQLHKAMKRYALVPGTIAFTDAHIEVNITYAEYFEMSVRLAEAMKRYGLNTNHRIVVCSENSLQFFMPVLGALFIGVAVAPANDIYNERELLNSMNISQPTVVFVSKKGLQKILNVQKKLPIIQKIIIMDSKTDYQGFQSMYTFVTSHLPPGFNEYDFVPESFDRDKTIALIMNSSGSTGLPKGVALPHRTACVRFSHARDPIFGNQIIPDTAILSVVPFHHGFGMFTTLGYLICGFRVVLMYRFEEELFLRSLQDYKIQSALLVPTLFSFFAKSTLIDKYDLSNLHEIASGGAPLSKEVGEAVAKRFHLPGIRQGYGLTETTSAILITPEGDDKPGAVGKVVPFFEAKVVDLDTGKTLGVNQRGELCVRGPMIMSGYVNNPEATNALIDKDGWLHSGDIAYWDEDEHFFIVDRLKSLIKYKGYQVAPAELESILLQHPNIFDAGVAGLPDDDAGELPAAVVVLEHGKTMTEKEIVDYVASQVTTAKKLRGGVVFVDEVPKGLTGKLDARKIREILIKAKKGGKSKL

Take `CO[C@@H](C)[C@](O)(C(=O)OCC1=CCN2CC[C@@H](O)[C@H]12)C(C)C`: the call in experiment [1] and in [3] was inactive. In [2], the Potency was > 20.6 µM (inactive). Moreover, the Potency entry in [4] is “inactive”. Also, the activity change, negative = inhibition in experiment [5] is -0.0062% (inactive). The max response in experiment [5] (setting [21]) is -11.3%; in experiment [5] (setting [22]) it was -10.6%.

For the compound `CCN1C[C@]2(C)CC[C@H](O)[C@@]34[C@@H]5CC6[C@@H](OC)C[C@@](O)([C@@H]5[C@@H]6O)[C@H](C[C@@H]23)[C@H]14`, the result in experiment [1], in experiment [6] and in experiment [3] was inactive. Moreover, the Potency in experiment [2] is > 20.6 µM (inactive). The Potency entry in [4] is “inactive”. Also, in experiment [5], the activity change, negative = inhibition is -2.73% (inactive). Further, the max response is -6.13% in experiment [5] (setting [21]) and -11.4% in experiment [5] (setting [22]).

Take `CN1[C@@H]2CC[C@H]1CC(O)C2` (some centres not stated): the Potency entry in experiment [7], in experiment [4] and in experiment [9] was “inactive” in each case. Moreover, the results for the activity change, negative = inhibition in [8] and in [5] were -15.4% (inactive) and -5.91% (inactive), respectively. Besides, the outcome in experiment [6] and in experiment [3] was inactive. Moreover, the max response was -19.1% in [5] (setting [21]) and -25.1% in experiment [5] (setting [22]).

As for `C[C@@]12CC[C@H](O)C[C@@H]1CC[C@H]1[C@@H]2C[C@@H](O)[C@]2(C)[C@@H](C3=CC(=O)OC3)CC[C@]12O`, the Potency result in experiment [7] and in [9] was “inactive” throughout. Also, the result in experiment [6] and in experiment [3] was inactive. Also, the Potency in experiment [10] and in experiment [2] was > 20.6 µM (inactive) in each case. Further, the activity change, negative = inhibition in [5] was -4.23% (inactive). Besides, the max response in [5] (setting [21]) was -5.31%; in experiment [5] (setting [22]), -9.41%.

As for `C[C@H]1CC[C@@H]2[C@@H](C)C(=O)O[C@H]3O[C@@]4(C)CC[C@H]1[C@@]32OO4`, the outcome in [1], in experiment [6] and in experiment [3] was inactive. Besides, the activity change, negative = inhibition in experiment [8] was -0.23% (inactive); in experiment [5] it was -3.8% (inactive). In addition, in experiment [2], the Potency was > 20.6 µM (inactive). Also, in experiment [4], the Potency result was “inactive”. Besides, the values for the max response in [5] (setting [21]) and in [5] (setting [22]) were -10.2% and -15%, respectively.

Turning to `Oc1ccc2c3c1O[C@H]1[C@@H](O)CC[C@]4(O)[C@H](C2)N(CC2CCC2)CC[C@@]314`, the result in experiment [1] and in experiment [3] was inactive. For the same compound, the activity change, negative = inhibition is -1.63% (inactive) in [8] and -2.99% (inactive) in [5]. In addition, the Potency in experiment [2] is > 20.6 µM (inactive). Also, the Potency result in experiment [4] and in experiment [9] was “inactive” each time. Also, the max response was 3.75% in experiment [5] (setting [21]) and 0.408% in experiment [5] (setting [22]).

Turning to `CN[C@@H](C)[C@H]1CC[C@@H](N)[C@@H](O[C@@H]2[C@@H](O)[C@@H](O[C@H]3OC[C@@](C)(O)[C@@H](NC)[C@@H]3O)[C@H](N)C[C@@H]2N)O1` (tested in a mixture with another compound), the call in experiment [1], in [6] and in [3] was inactive. Further, the Potency result in experiment [4], in experiment [11], in [13], in [14], in experiment [15] and in experiment [16] was “inactive” each time. Besides, the Potency result in [17], in [18], in [19] and in [20] was “inactive” throughout. In addition, the activity change, negative = inhibition in [5] is -2.96% (inactive). The results for the max response in [5] (setting [21]) and in experiment [5] (setting [22]) were -4.43% and -11.6%, respectively. The activity, negative = inhibition in experiment [12] was 3.71% (inactive).

`C=C(C)[C@H]1[C@H]2OC(=O)[C@@H]1[C@]1(O)C[C@H]3O[C@]34C(=O)O[C@H]2[C@@]14C`: the compound was classed as inactive in [1], in experiment [6] and in experiment [3]. For the same compound, the figures for the activity change, negative = inhibition in [8] and in [5] were -0.55% (inactive) and -0.482% (inactive), respectively. The Potency in [2] is > 20.6 µM (inactive). In addition, the Potency entry in experiment [4] was “inactive”. For the same compound, the max response was -3.6% in experiment [5] (setting [21]) and -3.43% in [5] (setting [22]).
